# Results as given in PubChem BioAssay.
# Calls of active or inactive are those of the source.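 How the source made its calls: active means compounds killing one labelled cell type while sparing the other, by normalised counts and ratio limits, not self-fluorescent; inactive means the rest.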
# Experiment: differential killing of epithelial or mesenchymal cells, primary screen, imaging, PC-3E GFP, TEM4-18 mCherry, co-culture (AID 1345086);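 further: cells exposed to compound for 72 h before imaging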;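 on red/green cell ratio (normalised): normalised mesenchymal count divided by normalised epithelial count so high means epithelial killing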
# Conditions: imaging cell counts, at 1 µM; for red/green cell ratio (normalised): actives lie on both sides, counts scaled to control wells, 1 = unselective
# [1] = measured here: epithelial PC-3E GFP cell survival
# [2] = measured here: mesenchymal TEM4-18 mCherry cell survival
Structure (SMILES),red/green cell ratio (normalised),normalised cell number [1],normalised cell number [2]
N[C@@H](CCC(=O)N[C@@H](CS)C(=O)NCC(=O)O)C(=O)O,1.12 (inactive),0.76,0.85
O=C(O)c1ccccc1Nc1cccc(C(F)(F)F)c1,0.85 (inactive),1.18,1
NC(=O)c1ccc([N+](=O)[O-])cc1Cl,1.37 (inactive),0.87,1.19
CC(=O)NO,1.09 (inactive),1.08,1.18
CCC(Cc1c(I)cc(I)c(N)c1I)C(=O)O (stereo not drawn),1.11 (inactive),1.2,1.33
CCOc1ccc(NC(C)=O)cc1,1.26 (inactive),1.07,1.35
NC(=NCCCCCCN=C(N)/N=C(\N)Nc1ccc(Cl)cc1)/N=C(\N)Nc1ccc(Cl)cc1,1.05 (inactive),0.89,0.93
CCCCCCCCCCCCCCCCC(C(=O)O)C(O)(CC(=O)O)C(=O)O (stereo not drawn),1.03 (inactive),1,1.03
O=C(O)CCC(=O)c1ccc(-c2ccccc2)cc1,1.07 (inactive),1.07,1.15
Cc1cc(=O)[nH]c(=S)[nH]1,0.93 (inactive),0.99,0.92
CN1C(C)(C)CCCC1(C)C,0.96 (inactive),1.09,1.05
O=C1c2cccc(O)c2C(=O)c2c(O)cccc21,1.24 (inactive),1.22,1.51
Nc1ccc(N=Nc2ccccc2)c(N)n1,0.86 (inactive),1.07,0.92
CCN(CC)CCNC(=O)COc1ccc(OC)cc1,1.07 (inactive),1.11,1.18
CCCCOc1cc(C(=O)NCCN(CC)CC)c2ccccc2n1,0.94 (inactive),1.33,1.25
O=C(O)c1cc(O)c(O)c(O)c1,0.96 (inactive),1.14,1.09
CN(C)CCCN1c2ccccc2Sc2ccc(C(F)(F)F)cc21,1.26 (inactive),0.93,1.17
CN1Cc2c(N)cccc2C(c2ccccc2)C1 (stereo not drawn),0.78 (inactive),1.16,0.9
CC(=O)Oc1cccc2c1C(=O)c1c(OC(C)=O)cc(C(=O)O)cc1C2=O,0.93 (inactive),1.07,0.99

Structure (SMILES),red/green cell ratio (normalised),normalised cell number [1],normalised cell number [2]
CCN(CC)C(=O)c1cccc(C)c1,1.18 (inactive),1,1.19
COc1cccc(OC)c1C(=O)N[C@@H]1C(=O)N2[C@@H]1SC(C)(C)[C@@H]2C(=O)O,1 (inactive),1.16,1.15
Cc1nnc(SCC2=C(C(=O)O)N3C(=O)[C@@H](NC(=O)Cn4cnnn4)[C@H]3SC2)s1,0.96 (inactive),1.16,1.12
COc1ccccc1OCC(O)CO (stereo not drawn),1.05 (inactive),1.11,1.17
CC(=O)Nc1ccc(S(=O)(=O)Nc2ccc([N+](=O)[O-])cc2)cc1,0.81 (inactive),1.34,1.08
NC(=O)NC1NC(=O)NC1=O (stereo not drawn),1.05 (inactive),1.06,1.11
C#CCN(C)Cc1ccccc1,1.02 (inactive),1.04,1.05
CCN(CC)CCNC(=O)c1cc(S(C)(=O)=O)ccc1OC,1.26 (inactive),0.93,1.16
Oc1cccc2[nH]ccc12,0.85 (inactive),1.31,1.12
CC(=O)OCC1=C(C(=O)O)N2C(=O)[C@@H](NC(=O)CSc3ccncc3)[C@H]2SC1,1.23 (inactive),1,1.24
CCOc1ccc(Cc2nccc3cc(OCC)c(OCC)cc23)cc1OCC,0.88 (inactive),1,0.88
Nc1ccc(S(=O)(=O)Nc2nccs2)cc1,1.36 (inactive),0.91,1.24
Nc1ncnc2nc[nH]c12,1.1 (inactive),1.11,1.22
NC(=O)c1ccccc1O,0.96 (inactive),0.98,0.94
O=C(O)CCNC(=O)c1ccccc1,0.71 (inactive),1.22,0.87
C[N+](C)(C)CCCCCC[N+](C)(C)C,0.92 (inactive),1.09,1
Cc1[nH]c(C)c(Cl)c(=O)c1Cl,0.99 (inactive),1,0.99
O=C1C(=O)c2ccccc2C(O)=C1C1CCC(c2ccc(Cl)cc2)CC1 (stereo not drawn),0.91 (inactive),1.07,0.98
COc1ccc(C2C(=O)c3ccccc3C2=O)cc1,0.84 (inactive),1.14,0.96

Structure (SMILES),red/green cell ratio (normalised),normalised cell number [1],normalised cell number [2]
Cc1ccc(C(=O)C(C)CN2CCCCC2)cc1 (stereo not drawn),1 (inactive),1,1
NC(Cc1ccc(Cl)cc1)C(=O)O (stereo not drawn),1.13 (inactive),0.99,1.12
CCCCOc1ccc(C(=O)CCN2CCCCC2)cc1,1.3 (inactive),1.09,1.41
CCCCCCCCNC(C)C(O)c1ccc(SC(C)C)cc1 (stereo not drawn),1.4 (inactive),0.68,0.96
O=C(O)/C=C(\CC(=O)O)C(=O)O,1.06 (inactive),1.18,1.25
Nc1c2ccccc2nc2ccccc12,0.95 (inactive),0.63,0.6
COc1cc(NS(=O)(=O)c2ccc(N)cc2)ncn1,1.16 (inactive),0.74,0.86
CN1CCN(C(c2ccccc2)c2ccccc2)CC1,1.46 (inactive),1.05,1.54
NC(=O)NC(=O)Cc1ccccc1,1.02 (inactive),1.19,1.21
CCN(CC)CCOC(=O)C(c1ccccc1)c1ccccc1,1.2 (inactive),1.02,1.22
CCN(CC)CCOC(=O)C(Cc1cccc2ccccc12)CC1CCCO1 (stereo not drawn),1.07 (inactive),0.99,1.06
CCCC(C(=O)OCCN(CC)CC)(c1ccccc1)c1ccccc1,1.41 (inactive),0.9,1.28
Cn1c([N+](=O)[O-])cnc1COC(N)=O,1 (inactive),1.01,1.01
CN1CCC(=C2c3ccccc3Sc3ccccc32)CC1,1.08 (inactive),1.03,1.11
O=C1c2c(O)cccc2Cc2cccc(O)c21,0.95 (inactive),1.25,1.19
CCN1CCCC(OC(=O)C(c2ccccc2)c2ccccc2)C1 (stereo not drawn),1.28 (inactive),0.93,1.19
CNC1(C)C2CCC(C2)C1(C)C (stereo not drawn),0.89 (inactive),1.09,0.97
CN1CCOC(c2ccccc2)c2ccccc2C1 (stereo not drawn),1.19 (inactive),0.43,0.51
